# Measurements as given in PMC4336329 (PLoS ONE, 2015).
# Among all 310,000 compounds or so, about 14,000 (4.5%) showed an effect of 50% or more. Effects have a minus sign here. Shown is part of a subset that was picked to be rich in strong results.
# Molecular target: human ether-à-go-go-related gene (hERG) potassium channel (human, UniProt Q12809)
# Test: primary screen, population patch clamp on CHO cells stably expressing hERG; higher = less effect of the substance
# 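Further: peak tail current of the secondary pulse compared with the same well before compound.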
# human ether-à-go-go-related gene (hERG) potassium channel, sequence (Q12809 whole entry, looked up): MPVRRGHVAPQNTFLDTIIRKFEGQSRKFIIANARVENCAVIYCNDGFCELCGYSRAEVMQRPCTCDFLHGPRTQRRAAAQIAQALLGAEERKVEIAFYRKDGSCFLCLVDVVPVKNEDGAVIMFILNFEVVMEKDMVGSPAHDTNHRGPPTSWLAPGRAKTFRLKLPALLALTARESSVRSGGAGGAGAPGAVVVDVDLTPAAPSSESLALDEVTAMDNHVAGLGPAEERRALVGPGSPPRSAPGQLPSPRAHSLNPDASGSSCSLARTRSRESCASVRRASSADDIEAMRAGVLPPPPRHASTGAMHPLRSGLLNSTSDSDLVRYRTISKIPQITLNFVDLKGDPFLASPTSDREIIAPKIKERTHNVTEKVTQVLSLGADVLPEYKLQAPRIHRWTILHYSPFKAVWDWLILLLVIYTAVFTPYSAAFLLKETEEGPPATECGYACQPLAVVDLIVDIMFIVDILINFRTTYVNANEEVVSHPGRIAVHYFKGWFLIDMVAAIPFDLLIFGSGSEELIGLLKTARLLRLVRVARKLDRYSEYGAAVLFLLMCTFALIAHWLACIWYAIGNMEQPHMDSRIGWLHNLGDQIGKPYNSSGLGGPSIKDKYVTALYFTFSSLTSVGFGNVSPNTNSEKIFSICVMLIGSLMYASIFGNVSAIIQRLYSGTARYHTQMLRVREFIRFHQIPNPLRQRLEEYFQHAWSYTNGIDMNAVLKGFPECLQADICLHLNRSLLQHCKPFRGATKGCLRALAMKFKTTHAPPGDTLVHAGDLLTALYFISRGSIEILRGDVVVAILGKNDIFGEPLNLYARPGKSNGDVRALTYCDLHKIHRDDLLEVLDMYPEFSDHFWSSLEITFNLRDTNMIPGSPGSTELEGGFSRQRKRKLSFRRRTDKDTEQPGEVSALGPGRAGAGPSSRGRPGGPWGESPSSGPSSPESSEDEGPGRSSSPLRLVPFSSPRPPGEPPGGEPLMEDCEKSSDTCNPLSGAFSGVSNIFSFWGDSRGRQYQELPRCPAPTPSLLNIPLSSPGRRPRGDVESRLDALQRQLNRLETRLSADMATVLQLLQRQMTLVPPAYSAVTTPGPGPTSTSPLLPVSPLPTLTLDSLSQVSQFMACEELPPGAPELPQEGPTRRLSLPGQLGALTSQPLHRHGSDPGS
row,Structure (SMILES),"hERG current change (%, negative = inhibition) at 10uM [%]"
1,COc1ccc2c(C)nc(Nc3nc(-c4ccccc4)cc(=O)[nH]3)nc2c1,2.47
2,COc1ccc(NS(=O)(=O)c2cccc(C(=O)NNC(=O)c3ccc(O)c(Cl)c3)c2)cc1,-0.207
3,COc1ccc2oc(C(=O)OCC(=O)N3CCCCC3)c(C)c2c1,8.71
4,O=C(NC1=NCCS1)C1CC2CCC1C2 (stereo not shown),2.05
5,CC1CCCN(CC(=O)Nc2ccc(S(=O)(=O)N3CCCCC3)cc2)C1 (stereo not shown),-15.7
6,CCCCNC(=O)c1ccc(CS(=O)(=O)c2ccc(OC)cc2)o1,-7
7,CN(Cc1nc(-c2cccnc2)no1)S(=O)(=O)c1ccc(Br)cc1,-46
8,COCc1nnc(NC(=O)c2cc(C(=O)OC)cc([N+](=O)[O-])c2)s1,-2.76
9,CCC1CCCCN1C(=O)CCS(=O)(=O)c1ccccc1 (stereo not shown),13.7
10,Cn1c(SCC(=O)N2CCCC2=O)nc2ccccc21,28.2
11,COc1cc2cc(CN(CCN3CCCC3)C(=O)Nc3ccc(F)cc3)c(=O)[nH]c2cc1OC,-7.92
12,O=C(NCc1cccnc1)c1ccccc1-c1ccccc1,-0.462
13,O=C(OCC(=O)N1CCN(C(=O)c2ccco2)CC1)c1ccccc1OCc1ccc(Cl)cc1,-35.3
14,CCOc1ccc(S(=O)(=O)NCc2cccnc2)cc1,15.5
15,c1ccc(-c2ccc(SCc3cccnc3)nn2)nc1,8.9
16,O=C(Nc1cccc(C(F)(F)F)c1)Oc1ccc(Cl)c2cccnc12,9.96
17,CCCNS(=O)(=O)c1ccc(OCC(=O)N2CCC(C(=O)OCC)CC2)cc1,-12.6
18,Cc1ccc(C(=O)CCC(=O)OCC(=O)Nc2ccc3[nH]c(=O)[nH]c3c2)cc1,14
19,S=C(NCCN(C1CCCCC1)C1CCCC1)Nc1cccc(Cl)c1,-71.3
20,Cc1c(Cl)c([N+](=O)[O-])nn1CC(=O)N1CCc2ccccc2C1,1.08
21,Cn1cc(Cl)c(C(=O)NNC(=S)NC2CCCCC2)n1,15.4
22,CC1(C)Cc2c(cnn2-c2ccc(F)cc2)C(NC(=O)CCn2cncn2)C1 (stereo not shown),-69.1
23,COc1cccc(N2CCN(c3ccc4nnc(CCC(=O)N5CCC(C)CC5)n4n3)CC2)c1,-66.4
24,Cc1ccc(Cn2c(C)cc3c(c2=O)C(c2cccs2)C(C#N)=C(N)O3)cc1 (stereo not shown),15.8
25,CCCCN(C(=O)c1cc(OC)c(OC)c(OC)c1)C1=CC2CCC(C1)N2C.Cl (stereo not shown),-20.2
26,O=C(CCn1c(=O)c2ccccc2n(Cc2cc(=O)n3ccccc3n2)c1=O)NCc1ccco1,-4.21

row,Structure (SMILES),"hERG current change (%, negative = inhibition) at 10uM [%]"
1,CC(CNC(=O)c1ccc(Br)o1)NC(=O)c1ccc(Br)o1 (stereo not shown),-0.676
2,Cc1cc(C(=O)N2CCN(c3ccc([N+](=O)[O-])cc3)CC2)no1,-70.6
3,CCC1(c2ccccc2)NC(=O)N(CC(=O)Nc2cc(S(=O)(=O)N3CCOCC3)ccc2OC(C)C)C1=O (stereo not shown),-55.7
4,CC(=O)N(Cc1ccco1)Cc1cc2cccc(C)c2n2nnnc12,-3.36
5,O=c1c2ccccc2nc2n1C(CSCc1ccccc1)CS2 (stereo not shown),-37.1
6,CCC(=O)N1CCN(c2nc3ccc(Br)cc3s2)CC1,-44.2
7,O=C(CN1CCCCC1)Nc1cc(Cl)ccc1Oc1ccccc1,12.5
8,Cc1cccc(C(=O)NC(C)c2ccc(-n3ccnc3)cc2)c1C (stereo not shown),-42.2
9,O=C1CN(C(=O)CSc2nc3ccccc3c(=O)n2CC2CCCO2)c2ccccc2N1 (stereo not shown),-31.3
10,COc1cc(OC)cc(C(=O)N(Cc2cc3cc(C)ccc3[nH]c2=O)C(C)C)c1,-7.49
11,Cc1ccc(-c2csc(=Nc3cccnc3)n2CCCn2ccnc2)cc1C,-70.2
12,COc1ccc2[nH]cc(CCNS(=O)(=O)c3ccc(F)cc3)c2c1,4.05
13,O=C(c1ccncc1)N1c2ccccc2Sc2ccccc21,18.2
14,CN(Cc1ccc(Br)cc1)CC(O)COc1cccc(Br)c1 (stereo not shown),-28.5
15,O=C(NC1CC1)C1CCN(C2CCN(Cc3ccccc3C(F)(F)F)CC2)CC1,-53.1
16,O=C(CN1CCC(NC(=O)C2CC2)CC1)Nc1ccccc1[N+](=O)[O-],22.1
17,COc1ccc(/C=C/C(=O)Nc2nc(N)n(-c3ccccc3)n2)cc1,-53
18,COc1ccc(CNC(=O)C(=O)NCC2OCCN2S(=O)(=O)c2cccs2)cc1 (stereo not shown),-4.34
19,CN(C)CC(c1ccccc1)c1ccccc1.Cl,5.32
20,Cc1ccc(CSCC(=O)N(C)CC(=O)Nc2c(Cl)cccc2Cl)cc1,-9.07
21,Cc1c(Cl)cccc1NC(=S)N1CCN(c2ccc([N+](=O)[O-])cn2)CC1,2.33
22,COc1cccc(-n2c(CNc3ccc(F)cc3)nnc2SCC(N)=O)c1,-11.8
23,Cc1c(N=C/C=C2\N(C)c3ccccc3C2(C)C)c(=O)n(-c2ccccc2)n1C,-53.7
24,CCCCn1c(SC(C)C(N)=O)nc2cc(C(=O)OC)ccc2c1=O (stereo not shown),-1.48
25,O=C(c1ccc(Cl)c(Cl)c1)c1cc(-c2ccccn2)c(N2CCOCC2)s1,-29.1
26,Cc1nc2cc(C(F)(F)F)ccc2n1C1CCN(Cc2nnnn2CCc2ccccc2)CC1,-68.4
